Screening results (PubChem BioAssay)
Most compounds without a hit are left out; they make up all but 7.8% or so of the library.
Luciferase inh = blocks Photinus pyralis firefly luciferase activity; P08659; purified firefly luciferase, luminescence, 8 min; Potency, µM (series often up to 57.1 µM), for inactives: at the top dose activity change, negative = inhibition, actives largely listed as inhibitors; actives 2.2% (n = 72,000); note: % is set by controls: 0 for no effect and ±100 for the full control effect; nearly all actives have a fitted effect of over 40% in size
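Firefly luciferase (PKLight detection mix) with 10 uM ATP in pH 7.2 imidazole buffer (KCl, MgCl2, Tween 20, BSA). Compounds tested across a concentration series (qHTS). Luminescence read after 8 min at ambient temperature.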
HEK293 cAMP ctrl = raises cAMP in parental HEK293 cells, TSHR agonist counter-screen; parental HEK293 CNG cAMP sensor, membrane potential fluorescence; Potency, µM (titrated, usually from 57.1 µM), for inactives: at the top dose activation, actives largely listed as activators; actives 2.5% (n = 73,000); note: % of control where 0% means no effect; nearly all actives have a fitted effect of over 55% in size
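Parental HEK 293 cells stably expressing a cAMP-gated CNG channel were loaded with membrane potential dye containing 100 uM RO 20-1724 for 60 min. Compound added for 30 min; depolarization read as fluorescence intensity at 590 nm.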
TSHR agonist = TSH receptor (human) agonism. HEK293-CNG-TSHR cells (CNG channel as cAMP sensor), membrane potential dye, cAMP. Potency, µM (highest dose often 57.1 µM), without a hit: top-dose activation, usual class: activators. actives 0.48% (n = 73,000). AID 926; active = well fitted activation curve with a large enough effect in the main read-out, with a control signal flat, not every such curve was filed as active; inconclusive = small, poorly fitted or top-dose-only effect, or a change in a side signal; inactive = no such curve, though single readings can be large or run the other way; % of control where 0% means no effect;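 note: the control signal comes from parental cells without the receptor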
Target sequence (P16473 whole entry, looked up): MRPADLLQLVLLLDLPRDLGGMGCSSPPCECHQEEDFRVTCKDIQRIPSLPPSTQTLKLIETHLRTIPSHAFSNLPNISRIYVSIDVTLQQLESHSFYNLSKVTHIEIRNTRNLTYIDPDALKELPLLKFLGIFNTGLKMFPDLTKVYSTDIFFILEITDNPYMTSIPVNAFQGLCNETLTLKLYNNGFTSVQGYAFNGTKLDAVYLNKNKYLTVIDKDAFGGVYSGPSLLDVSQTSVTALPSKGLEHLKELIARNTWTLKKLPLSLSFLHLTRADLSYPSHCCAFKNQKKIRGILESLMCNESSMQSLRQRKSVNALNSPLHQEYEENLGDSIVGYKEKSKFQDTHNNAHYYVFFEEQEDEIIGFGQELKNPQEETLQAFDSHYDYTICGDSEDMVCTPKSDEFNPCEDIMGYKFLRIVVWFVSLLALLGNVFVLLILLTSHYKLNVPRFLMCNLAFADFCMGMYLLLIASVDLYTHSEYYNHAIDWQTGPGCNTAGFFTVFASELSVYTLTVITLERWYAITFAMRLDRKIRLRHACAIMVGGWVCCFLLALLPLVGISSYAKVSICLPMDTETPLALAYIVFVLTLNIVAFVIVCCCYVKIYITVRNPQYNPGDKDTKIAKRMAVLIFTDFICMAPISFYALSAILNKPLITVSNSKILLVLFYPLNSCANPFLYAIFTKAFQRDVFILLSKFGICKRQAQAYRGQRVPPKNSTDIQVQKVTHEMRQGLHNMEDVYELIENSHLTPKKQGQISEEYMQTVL
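HEK 293 cells stably expressing TSHR and a modified CNG channel, with CNG-only parental cells as counterscreen, were preloaded 60 min at room temperature with membrane potential dye containing 100 uM RO 20-1724. Compound exposure was 30 min, and depolarization was read as fluorescence at 590 nm.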
PK Bst = modulators of Bacillus stearothermophilus pyruvate kinase; purified pyruvate kinase, luminescence ATP production; ribose 5-phosphate activator present at AC10; Potency, µM; actives 1.2% (n = 51,000); in the data active = potency below about 11 µM; inconclusive = mostly about 12 µM to 25 µM;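 the screen sought inhibitors and activators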;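 note: scaled between full activation by ribose 5 phosphate and full inhibition by luteolin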
Tau filament bind = binders of human tau filaments | P10636 | AID 596 | recombinant tau filaments, thioflavin S fluorescence, 15 h; filaments grown with octadecylsulfate alongside compound | Potency, µM (top dose mostly 57.1 µM), inactives show at the highest dose activity change, negative = inhibition | actives 2% (n = 71,000);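 note: % is set by controls: 0 for no effect and ±100 for the full control effect; actives lower thioflavin S fluorescence by blocking filaments or displacing dye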
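His-tagged recombinant human tau (exons 2, 3, 10; 1 uM final) fibrillized with 30 uM sodium octadecylsulfate, 15 h at 37 C, in pH 7.4 HEPES buffer with 10 uM thioflavine S and 5 mM DTT. Reduced ThS fluorescence (450/510 nm) marks activity.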
15-hLO inh = inhibitors of human 15-lipoxygenase (ALOX15); P16050; Potency, µM (top dose mostly 57.1 µM), for the others: at the highest dose activity change, negative = inhibition, usual class: inhibitors; purified 15hLO-1, xylenol orange hydroperoxide absorbance; AID 887; actives 1.4% (n = 74,000); note: % is set by controls: 0 for no effect and ±100 for the full control effect; nearly all actives have a fitted effect of over 55% in size
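Quantitative HTS in 25 mM Hepes pH 7.5 containing 0.01% Triton X-100: human 15hLO-1 at 40 nM, arachidonic acid at 50 uM, 6 min turnover. Product quantified via ferrous oxidation/xylenol orange, 573:405 nm absorbance ratio.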
* marks the source's active call; other numbers are inactive results; i = inactive; ? = inconclusive; · = no result shown; [ ] = another dose, or the depositor's remark. Unless noted, calls come from the whole dose curve; as a rule, active = well fitted curve in the direction sought with a large enough effect; inconclusive = small, poorly fitted or top-dose-only effect, or another doubt; inactive = no such curve, though single readings can be large; an effect the other way counts as inactive or inconclusive. Potency is the fitted concentration of half-maximal effect.

SMILES | Luciferase inh | HEK293 cAMP ctrl | TSHR agonist | PK Bst | Tau filament bind | 15-hLO inh
O=C(CSc1nnc(C23CC4CC(CC(C4)C2)C3)o1)Nc1ccc(N2CCOCC2)c(Cl)c1 | 4% | -2% | 17% | >57 | 39% | -14%
CCOc1ccc(OCC)c2sc(C)nc12 | 1% | 5% | 7% | 3.4* | 13% | 1%
O=C(CSc1n[nH]c(=O)n1C1CC1)Nc1cc(Cl)ccc1Oc1ccccc1 | -2% | 13µM* | ? | >57 | 13% | -8%
CCN(CC)c1ccc(N)cc1 | · | -29% | -33% | · | 13µM* | -19%
O=C(Nc1ccc(F)cc1)C1CCCCC1 | -1% | 12% | 11% | >57 | 1% | 3%
Cn1c(C(=O)NCCN2CCOCC2)cc2sccc21 | · | -16% | -4% | · | · | 4%
Cc1sccc1C1C(C#N)=C(N)SC(N)=C1C#N | 0%[25.5 µM] | · | · | >26 | · | ·
O=C1c2ccccc2-c2nccnc21 | 2% | 2% | 0% | · | -2% | 2%
CCC(CC)C(=O)Nc1cccc(-c2nc3ccccc3o2)c1 | -11% | 27% | 6.3µM* | >57 | 89% | 2%
CN(C)CC[C@@H](C(=O)C(C)(C)C)c1ccccn1 | 2%[11.4 µM] | -4%[11.4 µM] | -6%[11.4 µM] | · | 10%[11.4 µM] | -13%[11.4 µM]
O=c1[nH]c(C(F)(F)F)nc2c1nnn2Cc1ccccc1F | 1% | 25µM* | ? | >11 | -3% | -2%
CN1C[C@H](C(=O)N[C@]2(C)O[C@@]3(O)[C@H]4CCCN4C(=O)[C@@H](Cc4ccccc4)N3C2=O)C[C@H]2c3cccc4[nH]cc(c34)C[C@@H]21 | 2%[11.4 µM] | -5% | -10% | · | 41% | ·
CN(C(=O)c1ccncc1)c1nnc(-c2ccccn2)s1 | -13% | 3% | 16% | >57 | 9% | -9%
COc1cccc(OCc2nc3ccccc3[nH]2)c1 | 13µM* | 11% | 3% | · | -12% | 1%
CCOC(=O)C1CCN(C(=O)c2cnn3c(C)cc(C)nc23)CC1 | 4% | 0% | -2% | i | -1% | 2%
CCOC(=O)C(C(=O)OCC)c1cc(Br)c2noc3c2c1C(=O)c1ccccc1-3 | -19% | -20% | -17% | >57 | 2µM* | -19%
Cc1ccc(C(=O)c2cn[nH]c2-c2cc(Cl)ccc2O)cc1 | 0% | -14% | -18% | >57 | -13% | 20µM*
C[C@@H](Cc1ccccc1)Nc1ncnc2c1ncn2[C@@H]1O[C@@H](CO)[C@H](O)[C@@H]1O | -2% | 25µM* | ? | · | -9% | -23%
CC(C)C(NS(=O)(=O)c1cccs1)C(=O)NCc1ccc2c(c1)OCO2 (stereo not drawn) | 1% | 22% | 42% | · | -9% | -4%
O=C(c1[nH]o[n+](=O)c1C(=O)c1csc2ccccc12)c1csc2ccccc12 | 3%[11.4 µM] | 9%[11.4 µM] | 3%[11.4 µM] | · | 2%[11.4 µM] | -15%[11.4 µM]
CCc1c2c(nc3ccc(OC)cc13)OC(CC)C2 (stereo not drawn) | · | ? | ? | · | 26% | ·
CC1(C)CC(=O)c2cc(C(=O)NCc3ccco3)c(=O)n(-c3ccc(Cl)cc3)c2C1 | 1% | ? | ? | >57 | 5% | -1%
COc1ccccc1NC(=O)CSc1nnnn1-c1ccc2c(c1)OCO2 | -3% | 9% | 18% | >57 | 4% | -15%
CN(Cc1ccco1)c1nc(-c2cccnc2)nc2ccccc12 | -1%[2.29 µM] | 25µM* | ? | · | 14% | 2%
CCOc1ccc(N(CC(=O)NC2CCCC2)S(=O)(=O)c2c(C)[nH]c(=O)[nH]c2=O)cc1 | 2% | -2% | 5% | · | -7% | 3%
SMILES | Luciferase inh | HEK293 cAMP ctrl | TSHR agonist | PK Bst | Tau filament bind | 15-hLO inh
CCOCCCNC(=O)c1ccc2c(c1)OCO2 | -2% | 10% | 1% | >57 | -2% | 1%
COc1ccc(-c2nc3cnc(N4CCOCC4)nc3n(CCc3ccccc3)c2=O)cc1 | -1%[11.4 µM] | 22% | 7% | · | 87% | ?
COc1ccccc1Cn1c(=O)[nH]c2cccnc21 | 3% | 5% | 2% | >57 | 9% | -1%
CCOc1ccccc1N1CSC2=C(C#N)C(c3c(OC)ccc4ccccc34)CC(=O)N2C1 (stereo not drawn) | ? | -1%[11.4 µM] | 2% | · | 25µM* | ?
COC(=O)C1=C(C)N=c2s/c(=C/c3ccoc3)c(=O)n2C1c1ccccc1 (stereo not drawn) | -1% | 15% | 30% | >57 | -11% | ?
Cc1c(C(=O)NCCC2=CCCCC2)oc2ccc(S(=O)(=O)N3CCOCC3)cc12 | -3% | ? | ? | >57 | 1% | 16µM*
Cn1c(=O)c2c(nc(NC(Cc3ccccc3)C(=O)O)n2Cc2ccccc2)n(C)c1=O (stereo not drawn) | 1% | ? | ? | >57 | -3% | 25µM*
O=c1cc(-c2ccccc2O)oc2ccc3ccccc3c12 | 0.5µM* | 16% | 10% | · | ? | 18%[25.6 µM]
Cc1cc(C)n(-c2nc(SCC(=O)NCC3CCCO3)c3c4c(sc3n2)CCCC4)n1 (stereo not drawn) | 6% | 25µM* | ? | >57 | 208% | 2%
COc1cccc(N(C(=O)c2cccs2)c2nc3ccccc3s2)c1 | -10% | 13µM* | ? | >57 | 214% | -9%
O=C(Oc1ccccc1)N1CCC2(CCCN(c3ccc(-c4ccccc4)cc3)C2)CC1 | 0%[11.4 µM] | 7% | 0% | · | 12% | -4%
O=c1c(-c2ccc(F)cc2)nc2cncnc2n1Cc1ccc(F)cc1 | 2%[11.4 µM] | -5% | 8% | · | 13µM* | 7%
CCCC(=O)N1CCN(c2ccc(NC(=O)c3ccccc3)cc2)CC1 | 1% | 2% | -2% | >57 | -27% | -10%
Cc1ccc(C=Nc2ccc(N(C)C)cc2)o1 | 3.2µM* | -26% | -31% | · | ? | ?
O=C(O)CNCC1COc2ccccc2O1 (stereo not drawn) | ? | -23% | 9% | >57 | -6% | -7%
CC(C)(C)C1CCC2(CC1)C(C#N)=C(SCC(=O)NC1CCCCC1)NC(=O)C2C#N (stereo not drawn) | 0% | 0% | · | >57 | 13µM* | -10%
C[C@@H](c1ccccc1)N1C(=O)[C@H]2[C@@H]3[C@H](O)C=CC(=O)[C@H]3CC[C@H]2C1=O | 1%[11.4 µM] | -2%[11.4 µM] | 8%[11.4 µM] | · | · | -2%[11.4 µM]
COCCNc1cc(-c2ccccc2C(F)(F)F)ncn1 | -1%[2.29 µM] | 0.32µM* | ? | · | 9% | ?
COc1ccc(-c2nc3cnc(OC)nc3n(C[C@H]3CCCO3)c2=O)cc1 | 1%[11.4 µM] | 20µM* | ? | · | -6% | 5%
COc1ccc2sc(NC(=O)c3ccco3)nc2c1 | 7.9µM* | 1% | -5% | 5.4* | -6% | -10%
O=S(=O)(Cc1nc2ccccc2s1)c1ccccc1 | -13% | 12% | 6% | >57 | -9% | 0%
O=c1c(-c2ccccc2)nc2cnc(Nc3ccccc3)nc2n1C[C@H]1CCCO1 | -2%[11.4 µM] | 12% | 0% | · | 14% | -13%
